Data taken from the supplement of paper PMC6555819.

Key:
Experiment in all cases: PBM binding z-score (relative to random genomic background probes); higher = stronger binding; sequences stand for … in GC…GCGATTGACAGCGTAGAATGAAGG
[1] = system: FXR:RXRa (NR concentration 270 nM, RXRa partner concentration 90 nM)
In short: (§1)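 For binding z-scores, the reference was random background probes on custom Agilent 4×180K protein-binding microarrays. These arrays were incubated 1 h with ligand-free nuclear receptor dimers in PBS pH 7.4, 2% milk, 0.02% Triton X-100, 1 mM DTT, 0.2 mg/mL BSA and 0.4 mg/ml salmon testes DNA. Fluorescence was scanned after antibody detection of each partner (one per run) and regression-normalized.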

[2] = system: LXRa:RXRa (NR concentration 270 nM, RXRa partner concentration 90 nM)
In short: as §1

[3] = system: LXRa homodimer (NR concentration 270 nM)
In short: as §1

[4] = system: LXRb:RXRa (NR concentration 270 nM, RXRa partner concentration 90 nM)
In short: as §1

[5] = system: LXRb homodimer (NR concentration 270 nM)
In short: as §1

[6] = system: PPARa:RXRa (NR concentration 270 nM, RXRa partner concentration 90 nM)
In short: as §1

[7] = system: PPARg:RXRa (NR concentration 180 nM, RXRa partner concentration 90 nM)
In short: as §1

[8] = system: PPARg:RXRa 270nM:90nM, anti-RXR (NR concentration 270 nM, RXRa partner concentration 90 nM)
In short: as §1

[9] = system: PPARg:RXRa 30nM:10nM, anti-RXR (NR concentration 30 nM, RXRa partner concentration 10 nM)
In short: as §1

[10] = system: PPARg:RXRa 90nM:30nM, anti-RXR (NR concentration 90 nM, RXRa partner concentration 30 nM)
In short: as §1

| Sequence | PBM binding z-score [1] | PBM binding z-score [2] | PBM binding z-score [3] | PBM binding z-score [4] | PBM binding z-score [5] | PBM binding z-score [6] | PBM binding z-score [7] | PBM binding z-score [8] | PBM binding z-score [9] | PBM binding z-score [10] |
| --- | --- | --- | --- | --- | --- | --- | --- | --- | --- | --- |
| CCTCGGAAGACAACAGGAGGTCAGAGCTGCCAGA | 0.802 | 1.66 | 1.65 | 1.31 | -0.201 | 1.62 | 0.36 | 0.247 | -0.599 | -0.387 |
| CAAACTAGGTCACCGGCAGGTCAAAGTCCGCATG | 5.82 | 5.46 | 3.97 | 4.21 | 0.888 | 5.7 | 9.54 | 7.62 | 5.44 | 7.61 |
| CCAGACTGGTGAAAGGTAACTCAGTCTGGTACGC | -0.45 | -0.241 | -0.759 | -0.0625 | -0.842 | 1.46 | 2.67 | 3.83 | 1.66 | 3.26 |
| AGAATGAGGTTATACTTAGATCAGGGAAGAAAGT | 1.79 | 1.76 | 0.275 | 1.58 | 0.388 | 2.68 | 1.83 | 1.44 | 0.605 | 1.17 |
| ATATGCAGGTTACATCCGGGTCATTCAGGCTATG | 2.7 | 4.82 | 0.974 | 2.99 | 0.382 | 3.53 | 2.58 | 2.61 | 0.935 | 1.49 |
| ATATGTAGGTTATCGAGTCATTCAGTTTGCGCAT | 0.672 | 1.1 | 0.419 | 1.04 | 0.701 | 3.37 | 4.61 | 4.14 | 2 | 3.27 |
| CGTCAAAGTTCAACTAAGGTGACGTAAAGCACGC | 7.03 | 6.44 | 4.17 | 4.04 | 2.05 | 5.05 | 5.01 | 5.86 | 2.52 | 4.48 |
| TGTCAAAGTTCAAAGGTAACCTAAGTATCCACAC | 7.3 | 6.43 | 4.99 | 5.02 | 2.06 | 6.03 | 8.74 | 7.74 | 5.57 | 7.47 |
| ATCGAAAGATCGAAGGTGAGTATACCCACCCGAA | 0.128 | -0.167 | -0.351 | -0.103 | -0.379 | 0.477 | 0.73 | 0.539 | 0.2 | 0.266 |
| ATCGAAAGGTGGAGGTGAGTATAGAGAAAGGGAA | 0.433 | 0.583 | -0.00361 | 0.504 | 0.617 | 0.622 | 0.263 | 0.302 | 0.265 | 0.243 |
